For 36 molecules, composite z-score results are on record in PubChem BioAssay.

The nature of the test: small-molecule microarray binders of probe aDKK1, primary screen, biochemical, biotinylated probe, 635/667 nm fluorescence (AID 1099).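 Further: score merges 667nm spot fluorescence with signal to noise across triplicate slides; reference of the scale not given here.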 The conditions noted are these: higher = more signal.
For `COc1ccc(C(O)C2C=CC3C(=O)N(c4ccccc4)C(=O)C3N2Nc2ccc(C#N)cc2)c2ccccc12` (stereo unspecified), the composite z-score is 0.585.

Regarding `COCCOC(=O)N1C(=O)[C@@]2(c3ccccc31)[C@H](C(=O)N1CCN(c3ncccn3)CC1)[C@H]1C(=O)O[C@H](c3ccccc3)[C@H](c3ccccc3)N1[C@@H]2c1ccc(OCCO)cc1`, the composite z-score was determined as 0.657.

The molecule `CC=CC(O)C1C=CC2C(=O)N(c3ccccc3)C(=O)C2N1Nc1ccccc1` (stereo unspecified) came in with a composite z-score of 0.864.

As to `Cc1ccc(S[C@]2(C(=O)NCC(F)(F)F)CC(=O)N(Cc3ccccc3)[C@@H]2c2ccc(CO)cc2)cc1`, the composite z-score was 0.382.

`[N-]=[N+]=Nc1ccccc1C[C@@]1(C(=O)O)N=C(c2ccc(OCCCO)cc2)O[C@@H]1c1ccccc1`: the composite z-score turned out to be 0.609.

On to `COCCCNC(=O)[C@]1(Cc2ccccc2CN=[N+]=[N-])N=C(c2ccc(OCCCO)cc2)O[C@@H]1c1ccccc1`, for which the composite z-score came to 0.383.

Consider `CC(C)OC(=O)CC(=O)CC(O)c1cccc(C#N)c1` (stereo unspecified), for which the composite z-score is 0.662.

The molecule `CCCC=C(CCC)[C@@H](NP(=O)(c1ccccc1)c1ccccc1)c1ccc(C(F)(F)F)cc1` registered a composite z-score of 0.578.

`CCCN1C(=O)[C@]2(Cc3ccccc3)N=C(c3ccc(OCCCO)cc3)O[C@@H]2c2ccccc21` returned a composite z-score of 0.206.

In turn, `C[C@]12C(=O)N(CCCCCCO)[C@@H]3C(=O)N(c4ccc(Cl)cc4)CC=CC31O[C@@H]1/C=C\CCCOC(=O)C12` (stereo partly specified) came in with a composite z-score of -0.134.

With `COCCOC(=O)N1C(=O)[C@@]2(c3ccccc31)[C@H](c1ccc(OCCO)cc1)N1[C@H](c3ccccc3)[C@H](c3ccccc3)OC(=O)[C@H]1[C@@H]2C(=O)Nc1nc2ccccc2s1`, the composite z-score is -0.223.

Regarding `C=CCN1Cc2ccccc2C[C@@]2(N=C(c3ccc(OCCCO)cc3)O[C@H]2c2ccccc2)C1=O`, the composite z-score is 0.189.

Regarding `CN(C)CCCCNC(=O)[C@H]1C[C@H]2C(=O)N3CCC[C@H]3C(=O)N2[C@H]1c1ccc(O)cc1`, the composite z-score is -1.21.

The molecule `COC1(C)CN(Cc2ccccc2Br)[C@H](/C=C/c2ccccc2)[C@H](Cc2ccccc2)O1` (stereo partly specified) had a composite z-score of -0.383.

On to `COc1cc(OC)c(C(O)C2C=CC3C(=O)N(c4ccccc4)C(=O)C3N2Nc2ccc(C#N)cc2)cc1Br` (stereo unspecified), for which the composite z-score was 1.56.

The molecule `O=C(O)[C@]1(Cc2ccccc2)N=C(c2ccc(OCCCO)cc2)O[C@@H]1c1ccccc1` showed a composite z-score of 0.568.

The molecule `O=C1c2ccccc2[C@@]2(Cc3ccccc3N(C3CC3)C2=O)[C@H](c2ccc(CO)cc2)N1C1CCCCC1` returned a composite z-score of 0.16.

`COCCOC(=O)N1C(=O)[C@@]2(c3cc(C#CCC(C(=O)OC)C(=O)OC)ccc31)[C@H](c1ccc(OCCO)cc1)N1[C@H](c3ccccc3)[C@H](c3ccccc3)OC(=O)[C@H]1[C@@H]2C(=O)N1CCN(c2ncccn2)CC1` displayed a composite z-score of 0.0926.

In turn, `O=C1O[C@@H](c2ccccc2)[C@@H](c2ccccc2)N2[C@@H](c3ccccc3OCCO)[C@]3(C(=O)Nc4ccc(C#CCCO)cc43)[C@@H](C(=O)N3CCN(c4ncccn4)CC3)[C@H]12` gave a composite z-score of -0.0415.

Molecule `COc1cc(CO)cc(I)c1O[C@H]1C=C(C(=O)NCCO)C[C@@H](N(CC2CCCCC2)C(=O)c2ccc(C(F)(F)F)cc2)[C@@H]1O` showed a composite z-score of -0.267.

Turning to `Cc1c(NC(=O)/C(C#N)=C/C=C/c2ccccc2[N+](=O)[O-])c(=O)n(-c2ccccc2)n1C`, the composite z-score is -0.0194.

Molecule `CCC[C@@H]1C[C@@]1(CCC)[C@@H](NP(=O)(c1ccccc1)c1ccccc1)c1ccc(Cl)cc1` came in with a composite z-score of 0.0536.

On to `C=CCN1C(=O)[C@]2(CC=C)N=C(c3ccc(OCCCO)cc3)O[C@@H]2c2ccccc21`, for which the composite z-score stood at 0.945.

The molecule `O=C1c2ccccc2[C@](Cc2ccccc2I)(C(=O)NCCN2CCOCC2)[C@H](c2ccc(CO)cc2)N1Cc1ccccc1` registered a composite z-score of 1.05.

With `COC(=O)[C@@]1(Cc2ccc(F)cc2)[C@H]2c3cc(C(=O)N4CCCC4)n(CCc4c[nH]c5ccc(OC)cc45)c3C[C@H]2CN1C(=O)c1ccccc1`, the composite z-score is 1.6.

In turn, `O=C1c2ccccc2[C@](Cc2ccccc2I)(C(=O)NCc2ccccc2)[C@H](c2ccc(CO)cc2)N1C1CCCCC1` displayed a composite z-score of 0.969.

Turning to `COCC(=C=CC[C@H](O)c1cccc(OCCO)c1)C[C@H](O)c1ccccn1`, the composite z-score amounted to 0.161.

As to `CN1C2C=C(CCCO)C(C3C(=O)N(C(N)=O)C(=O)C32)C1c1cccs1` (stereo unspecified), the composite z-score came out at 1.3.

As for `CN(C)CCCNC(=O)[C@@H]1c2ccccc2C(=O)N(Cc2ccc(OC(F)(F)F)cc2)[C@H]1c1ccc(CO)cc1`, the composite z-score was -0.115.

`CC(C)(C)OC(=O)CC[C@]1(C(=O)NCCN2CCOCC2)N=C(c2ccc(OCCCO)cc2)O[C@H]1c1ccccc1` displayed a composite z-score of 0.214.

The molecule `CC(C)CNC(=O)[C@@H]1c2ccccc2C(=O)N(Cc2cc(F)cc(C(F)(F)F)c2)[C@H]1c1ccc(CO)cc1` yielded a composite z-score of 0.806.

For `C=C(/C(=C/C[C@@H](OC(=O)c1ccncc1)c1ccc(OCCO)cc1)c1cc(C(=O)OC)ccc1OC)C(C)C`, the composite z-score was -0.354.

`C=C(CCCC)/C(=C/C[C@@H](OC(=O)c1ccncc1)c1cccc(OCCO)c1)c1cnc2ccccc2c1` gave a composite z-score of 0.11.

In turn, `C=CCOC(=O)[C@H]1[C@@H]2C(=O)O[C@@H](c3ccccc3)[C@@H](c3ccccc3)N2[C@@H](c2ccc(OCCOC(=O)[C@H]3C[C@H]4C(=O)N[C@@H](Cc5ccccc5)C(=O)N4[C@H]3c3cccc(OCCO)c3)cc2)[C@]12C(=O)Nc1ccc(I)cc12` gave a composite z-score of -0.298.

In the case of `Cc1ccc(S[C@]2(C(=O)NC3CC3)CC(=O)N(Cc3ccccc3Cl)[C@@H]2c2ccc(CO)cc2I)cc1`, the composite z-score worked out at 0.633.

On to `C[C@@H]1ON(c2ccc(C(=O)OC(C)(C)C)cc2)[C@H](c2ccc(Br)cc2)[C@H]1C(=O)N1C(=O)OC[C@H]1Cc1ccccc1`, for which the composite z-score is -0.0749.
